Test results reported in PubChem BioAssay AID2685 (National Center for Advancing Translational Sciences (NCATS), 2010).
In all, about 320,000 compounds went through this assay and about 2,100 (0.66%) were called active. About 53% were inconclusive and are not listed. The call rests on the fitted dose curve; in most records, active means well fitted inhibition curve with a large enough effect in the signal ratio, with a control signal flat (not every such curve was filed as active); inconclusive means small, poorly fitted or top-dose-only effect, or effect the other way, or a change in a side signal; inactive means flat fitted curve, though single readings scatter; the % refers to the signal ratio. The sample as a whole holds a higher share of actives than the screen did.

assay: qHTS Assay for Lipid Storage Modulators in Drosophila S3 Cells; settings: BODIPY lipid droplet fluorescence, 18-24 h, cells fed with added oleic acid; cell number change: measured here: cell count max response; series mostly up to 46.1 µM; lipid storage change, negative = inhibition: at the top concentration;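 on cell number change: cells counted by Cell Tracker Red CMTPX staining in the red channel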; on lipid storage change, negative = inhibition: on the % scale 0 is the no-effect control and ±100 the full control effect
Summary of the method: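 Drosophila S3 cells got compounds at several concentrations plus oleic acid (400 uM solution). Laser-scanning cytometry with 488 nm excitation read lipid droplets at 500-530 nm and cells at 575-640 nm. Percent activity was relative to 20 uM Triacsin C.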
Potency means the concentration at half of the fitted maximal effect.

| SMILES | Potency | cell number change | outcome | lipid storage change, negative = inhibition |
| --- | --- | --- | --- | --- |
| Cc1cccc(N(C)S(=O)(=O)c2c[nH]c3ccc([N+](=O)[O-])cc23)c1 | 2.59 µM (active) | -6.19% |  |  |
| COCCNC(=O)CC(NS(=O)(=O)c1ccc(NC(C)=O)cc1)C(C)C (stereo unspecified) | 5.8 µM (active) | -2.55% |  |  |
| CCOC(=O)NC(=O)CSc1cc(C)c2cc(C)cc(C)c2n1 |  | -6.06% |  | 4.15% (inactive) |
| COC(=O)c1ccc(CNC(=O)CNC(=O)c2sc3ccccc3c2Cl)cc1 |  | 3.22% |  | 5.59% (inactive) |
| Cc1cc(C)cc(NC(=O)c2cc3c(=O)n4ccccc4nc3s2)c1 | 6.51 µM (active) | -3.42% |  |  |
| CC(C)CNC(=O)c1cccc2c1-c1ccccc1C2=O |  | 24.1% |  | 14.4% (inactive) |
| COc1ccc(Br)cc1C(=O)NC(=S)Nc1ccc2[nH]c(=O)[nH]c2c1 |  | -29.5% | inactive |  |
| CC[C@H](C)[C@H](NC(N)=O)C(=O)Nc1ccc(S(=O)(=O)NC(C)C)cc1 |  | 3.97% |  | -0.365% (inactive) |
| CC(C)NCCOCCSc1ccc(Cl)cc1 | 20.6 µM (active) | -7.67% |  |  |
| C[C@H](NC(=O)Nc1cccc(C(F)(F)F)c1)C(=O)O |  | 14.7% |  | 3.6% (inactive) |
| CCN(CC)CCNC(=O)CCn1nc(-c2ccc(Cl)cc2)ccc1=O |  | 9.34% |  | -4.06% (inactive) |
| Cc1ccc(C(=O)C[n+]2cc(Br)cc(Br)c2)cc1[N+](=O)[O-] |  | 11.3% |  | 6.01% (inactive) |
| COc1ccc(CC(=O)OCC(=O)Nc2ccc(C(=O)Nc3ccc(OC)cc3)cc2)cc1 |  | 6.99% |  | 0.407% (inactive) |
| O=C(CCN1C(=O)/C(=C/c2ccco2)SC1=S)Nc1ccc(C(=O)O)c(O)c1 |  | -0.876% |  | -2.83% (inactive) |
| COc1cccc(C(=O)NC(=S)Nc2cccnc2)c1 |  | -2.34% |  | 1.88% (inactive) |
| CCCC(O)(CCC)C(=O)NN(C(=O)CCl)c1cccc(C)c1 | 20.6 µM (active) | -4.84% |  |  |
| Cc1cc(NC(=O)c2cc([N+](=O)[O-])cc([N+](=O)[O-])c2C)no1 |  | 11.7% |  | -8.89% (inactive) |
| Cc1cc2n(n1)SC(Nc1cc(Cl)ccc1Cl)N2 (stereo unspecified) |  | -3.68% |  | -11.4% (inactive) |
| CC(=O)N(C)c1nc(N)n(-c2ccccc2)n1 |  | 17.4% | inactive |  |
| CCOC(=O)c1c(-c2ccccc2)csc1NC(=O)CSc1nc(N)cc(N)n1 |  | 11.6% |  | 13.1% (inactive) |
| CN1CCN(NC(=O)Nc2ccc(Br)cc2)CC1 |  |  |  | 2.95% (inactive) |
| CC(C)CNC(=O)CC1Nc2ccccc2NC1=O (stereo unspecified) | 10.3 µM (active) | -19.4% |  |  |
| Cc1nnc2c(NC3CCCC3)nc3ccccc3n12 |  | 9.22% |  | 9.47% (inactive) |

| SMILES | Potency | cell number change | outcome | lipid storage change, negative = inhibition |
| --- | --- | --- | --- | --- |
| COc1ccc(C(C)=O)cc1COC(=O)CNC(=O)c1ccc(Cl)cc1 |  | -0.097% |  | -8.38% (inactive) |
| COc1ccc(C(=O)N2CCN(Cc3cc(OC)ccc3OC)CC2)cc1 |  | -3.67% |  | -14.3% (inactive) |
| CC(=O)c1ccc(NC2OC(CO)C(O)C(O)C2O)cc1 (stereo unspecified) | 32.6 µM (active) | -9.97% |  |  |
| O=C(CCN1C(=O)c2ccccc2C1=O)Nc1ccc(F)cc1F |  | 5.85% |  | 12.5% (inactive) |
| CCOC(=O)N1CCN(S(=O)(=O)c2ccc3c(c2)SC(C)C(=O)N3)CC1 (stereo unspecified) |  | -22.8% | inactive |  |
| COc1ccc2c(=O)c3ccccc3oc2c1 |  | -11.6% | inactive |  |
| CCOC(=O)c1c(C)[nH]c(C(=O)CN2C(=O)NC3(CCCC3)C2=O)c1C |  | -4.44% |  | 3.01% (inactive) |
| CCCCn1c(=O)[nH]c(=O)c2c1nc(-c1cc(Br)c(OCC)c(OC)c1)n2C |  | 15% |  | -29.7% (inactive) |
| CC(C)c1nc(SCC(=O)N2CCOCC2)c2c(=O)n(C)c(=O)n(C)c2n1 |  | 5.66% |  | 8.15% [at 9.22 µM] (inactive) |
| COc1ccc(NS(=O)(=O)c2ccc3nc(COc4ccc5ccccc5c4)[nH]c3c2)cc1 | 23.1 µM (active) | -9.6% |  |  |
| COc1cccc(CNS(=O)(=O)c2ccc3c(c2)CC(C)N3C(=O)C2CC2)c1 (stereo unspecified) | 11.6 µM (active) | -26.9% |  |  |
| CN(C)CC(C)(C)CNS(=O)(=O)c1ccc(Cl)c(Cl)c1 | 23.1 µM (active) | -9.4% |  |  |
| Cc1ccc(C(=O)NC2CCCCC2)cc1 |  | -6.85% |  | 19.6% (inactive) |
| CCCCCCCc1c(O)nc(SCCN2CCOCC2)[nH]c1=O |  | 2% |  | 15% (inactive) |
| COc1ccccc1OCC(=O)Nc1ccc(NC(=O)COc2ccccc2OC)cc1 |  | -9.29% | inactive |  |
| Cc1cc([N+](=O)[O-])nn1CC(=O)NC(C)c1ccccc1 (stereo unspecified) |  | -17.7% |  | 8.15% (inactive) |
| Cc1cccc(C)c1NC(=S)NN1CCN(C)CC1 | 23.1 µM (active) | -31.3% |  |  |
| O=C(c1nc2ccc(Cl)cn2c1CN1CCCC(CO)C1)N1CCc2ccccc2C1 (stereo unspecified) |  | 10.9% |  | -5.28% (inactive) |
| CN1[C@@H](CC(=O)c2ccccc2)CCC[C@H]1C[C@H](O)c1ccccc1 |  | 9.08% |  | 4.29% (inactive) |
| O=S1(=O)c2ccccc2Nc2ccccc21 |  | 5.2% | inactive |  |
| Cc1ccc(C(=O)/C=C/N(C)C)o1 |  | -4.62% |  | -9.3% (inactive) |
| Cc1ccc2c(c1)N(CC(=O)NCCC1=CCCCC1)C(=O)c1cccnc1O2 |  | 12.4% |  | 0.185% (inactive) |
| O=S(=O)(c1ccc2c(c1)N(Cc1ccc(Cl)cc1)C1CCCN21)N1CCOCC1 (stereo unspecified) |  | -5.65% |  | 7.79% (inactive) |

| SMILES | Potency | cell number change | outcome | lipid storage change, negative = inhibition |
| --- | --- | --- | --- | --- |
| CCCn1c(N)c(C(=O)CN(C)CC(=O)Nc2cc(C)ccc2C)c(=O)[nH]c1=O |  | 15.5% | inactive |  |
| CC(=O)c1cccc(NC(=O)c2cc(C)no2)c1 |  | 5.99% |  | 1.89% (inactive) |
| O=C(O)CSc1nnc(-c2ccccc2O)n1Cc1ccccc1 | 25.9 µM (active) | 0.192% |  |  |
| CCCCSc1nc2sc3c(c2c(=O)n1-c1ccc(C)cc1)CCN(C)C3 |  | 14.8% |  | -30% (inactive) |
| CC1CCCCN1S(=O)(=O)c1ccc2c(c1)CCN2C(=O)C1CC1 (stereo unspecified) | 10.3 µM (active) | -5.7% |  |  |
| Cc1cc(NC(=O)CN2C(=O)NC3(CCC(C)CC3)C2=O)no1 (stereo unspecified) |  | 5.62% |  | 2.19% (inactive) |
| CC(=O)Nc1ccc(S(=O)(=O)N2CCN=C2SCc2cccnc2)cc1 |  | -0.745% |  | -0.0501% (inactive) |
| CCNS(=O)(=O)c1ccc(Br)c(OC)c1 | 25.9 µM (active) | -59.3% |  |  |
| CC1=NN(C(N)=S)C(=O)C1N=Nc1ccccc1O (stereo unspecified) |  | -20.1% |  | 2.59% (inactive) |
| O=C(COC(=O)c1cccnc1Cl)Nc1cccc(S(=O)(=O)N2CCCCC2)c1 |  | -11.8% | inactive |  |
| CCN(CC)S(=O)(=O)c1cc(C(=O)Nc2cc(C)on2)c(Cl)cc1Cl |  | -16.4% |  | -12% (inactive) |
| O=C1/C(=C/c2ccccc2)SC(=S)N1C1CCS(=O)(=O)C1 (stereo unspecified) |  | 7.35% |  | -6.37% (inactive) |
| COc1ccc(C(=O)NCc2oc(-c3ccccc3)cc2C(=O)O)cc1 |  | -4.88% |  | 20.5% (inactive) |
| Oc1ccc[n+](CCCCC[n+]2cccc(O)c2)c1 |  | -10% |  | -6.79% (inactive) |
| CSCC[C@H](NC(=O)Nc1cccc(Br)c1)C(=O)O |  | 8.72% |  | -5.56% (inactive) |
| CC(=O)Nc1ccc(NC(=S)NC(=O)C2CCCC2)cc1 |  | 16.2% | inactive |  |
| CCOC(=O)c1cc2sc(C)cc2n1CC(=O)NCCc1ccccc1 |  | 5.86% |  | -3.61% (inactive) |
| O=C(NC1CCCC1)C(c1ccc(F)cc1)N(C(=O)c1csnn1)C1CC1 (stereo unspecified) |  | -11.5% |  | -8.24% (inactive) |
| O=C(CSc1nccc(=O)[nH]1)Nc1ccc(N2CCOCC2)cc1 |  | 4.96% |  | 10.1% (inactive) |
| Cc1nc(CN2CCCC2=NC#N)n(-c2ccccc2)n1 |  | 7.55% |  | -0.104% (inactive) |
| c1cnc(N2CCN(c3ccc4ccccc4n3)CC2)nc1 | 0.651 µM (active) | 23.8% |  |  |
| CC(C)(C)C(=O)CC1(O)C(=O)N(Cc2ccc(Cl)cc2)c2ccccc21 (stereo unspecified) |  | 7.61% |  | 2% (inactive) |
| CN(C)CCOc1ccccc1-c1ccccc1 | 23.1 µM (active) | -29.9% |  |  |

| SMILES | Potency | cell number change | outcome | lipid storage change, negative = inhibition |
| --- | --- | --- | --- | --- |
| COc1ccc(N2C(=O)CSC2c2ccccc2)cc1 (stereo unspecified) |  | 14.6% | inactive |  |
| CC(C)Oc1cccc(C(=O)N2CCCC2)c1 |  | 0.879% |  | -2.89% (inactive) |
| CN(Cc1ccccc1)S(=O)(=O)c1ccc(OCC(=O)Nc2cccc([N+](=O)[O-])c2)cc1 |  | 18.8% |  | 5.75% (inactive) |
| COc1cccc(CC(=O)Nc2nc3c(s2)C(=O)CC(C)(C)C3)c1 |  |  |  | 6.69% (inactive) |
| COc1cc(OC)cc(C(=O)N2CCN(C(=O)c3ccc(OC)c(OC)c3)CC2)c1 |  | 14.7% |  | 2.98% (inactive) |
| Cc1ccc(C(C)(C)C)cc1S(=O)(=O)N1CCC(C(=O)N2CCN(c3ccc(O)cc3)CC2)CC1 | 3.66 µM (active) | -13.6% |  |  |
| CCOc1ccc(NC(=O)CSc2nc(N3CCOCC3)nc(N3CCOCC3)n2)cc1 |  | 4.32% | inactive |  |
| CCOC(=O)CN1NC2(CCCCCCC2)NC1=S |  | 26.5% |  | 17% (inactive) |
| O=C(Cn1cc(S(=O)(=O)Cc2ccccc2F)c2ccccc21)N1CCOCC1 |  | 9.64% |  | -4.09% (inactive) |
| CCn1cc(C2CC(=O)NC2=O)c2ccccc21 (stereo unspecified) |  |  |  | 15.1% (inactive) |
| Cn1c(C(=O)Nc2ccccc2)cc2sccc21 |  | -17.5% |  | -9.82% (inactive) |
| CC(=O)Nc1ccc(NC(=S)NC(=O)/C=C/c2ccco2)cc1 | 4.61 µM (active) | -27.7% |  |  |
| CCc1nc(SCC(=O)NCc2ccccc2)c2c(=O)n(C)c(=O)n(C)c2n1 |  |  |  | 25.2% (inactive) |
| COc1cc(NC(=O)c2cc3ccccc3o2)ccc1NC(=O)c1ccco1 | 0.58 µM (active) | 2.99% |  |  |
| CC1(C)CC(=O)C(C=NCCN2CCN(CCc3ccccc3)CC2)=C(O)C1 |  |  |  | 1.55% (inactive) |
| CCC(CC)c1nnc(NC(=O)CN2C(=O)NC3(CCCC3)C2=O)s1 |  | 9% | inactive [at 0.369 µM] |  |
| COc1cc(C(=O)OCC(=O)N2CCCCC2C)cc(NC(=O)c2cccs2)c1OC (stereo unspecified) |  | 7.36% |  | 2.46% (inactive) |
| COc1ccc(CCNC(=O)COc2ccc(S(=O)(=O)N3CCOCC3)cc2)cc1 |  |  | inactive |  |
| COc1cc(NC(=O)N[C@H](C(=O)O)C(C)C)cc(OC)c1 | 5.8 µM (active) | -13.1% |  |  |
| CC(C)c1onc(C(=O)N2CCCCCC2)c1[N+](=O)[O-] |  | -15.8% |  | -5% (inactive) |
| CCOC(=O)c1[nH]c(C)c(C(=O)NCCCN2CCOCC2)c1C |  | 18.3% |  | 10.9% (inactive) |
| Cc1ccc(NC(=S)N2CCC(C(N)=O)(N3CCCCC3)CC2)c(C)c1 |  | -4.08% |  | -4.88% (inactive) |
